This is a sample that favours compounds with a hit; in the whole collection about 0.89% have one here.
AGP1-GFP MLPCN: modulators of AGP1-GFP expression in yeast TOR pathway, primary screen, cell-based, multiplex flow cytometry, S. cerevisiae, MLPCN library; GFP response vs DMSO, % at 10 µM; AID 2066, 2009; 3 h; GFP as percent of DMSO wells; 320,000 tested, 0.02% active;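 active = GFP response relative to DMSO above a set limit, near screen average plus 3 SD, cut at about 150% in these data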;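 note: median GFP channel fluorescence of the gated AGP1 strain per well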
MEP2 TOR yeast: modulators of MEP2-GFP levels in yeast, primary screen, S. cerevisiae, multiplex flow cytometry, MLPCN library. S. cerevisiae MEP2-GFP strain, 3 h; 100% = DMSO control level. GFP response vs DMSO, % at 10 µM. 330,000 tested, 0.51% active;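 active = GFP response versus DMSO above a set limit, roughly screen mean plus 3 SD, cut at about 180% in these data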;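 note: median GFP fluorescence of the barcode-gated MEP2-GFP cells per well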
LAP4 TOR yeast: modulators of LAP4-GFP expression in yeast, primary screen, S. cerevisiae, multiplex flow cytometry, MLPCN library | AID 2023, 2009 | GFP response vs DMSO, % at 10 µM | 320,000 tested, 0.34% active | 3 h; median GFP as percent of DMSO wells;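 active = GFP response vs DMSO above a set limit, about the screen mean plus 3 SD, cut at about 150% in these data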
RPL19A TOR yeast: RPL19A-GFP expression modulators in yeast, primary screen, cell-based, S. cerevisiae, multiplex flow cytometry, MLPCN. S. cerevisiae RPL19A-GFP strain, 3 h; stronger effect = lower value. 330,000 tested, 0.3% active. percent response vs DMSO, % at 10 µM;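 active = percent response vs DMSO below 50%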;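 note: median channel GFP fluorescence of the barcoded RPL19A-GFP strain; lower means less RPL19A-GFP as with rapamycin TOR inhibition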
CIT2-GFP yeast: modulators of CIT2-GFP expression in yeast, primary screen, S. cerevisiae, GFP fusion, multiplex flow cytometry, MLPCN library. S. cerevisiae CIT2-GFP strain, 3 h; 100 means same as DMSO wells. GFP response vs DMSO, % at 10 µM. 320,000 tested, 0.065% active. AID 2029, 2009;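 active = GFP response relative to DMSO above a set limit, near the screen mean plus 3 SD, cut at about 150% in these data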;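 note: ratio of well median GFP fluorescence to mean of DMSO wells on the plate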
LAP4-GFP pick2: LAP4-GFP expression modulators in yeast, confirmation, cell-based, second cherry pick, flow cytometry. shares compounds with LAP4 TOR yeast. S. cerevisiae LAP4-GFP strain, 3 h. GFP response vs DMSO, % at 10 µM. 590 tested, 20% active;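 active = GFP signal as percent of the solvent control above about 150%, meaning raised reporter expression, limit read from the data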
MEP2-GFP pick2: modulators of MEP2-GFP levels in yeast, confirmation, S. cerevisiae, flow cytometry GFP, second cherry picks; 590 tested, 10% active; AID 2622, 2010; S. cerevisiae MEP2-GFP strain, 3 h; shares compounds with LAP4 TOR yeast; GFP response vs DMSO, % at 10 µM;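 active = GFP signal above 150% of the solvent control wells, that is a rise of more than half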;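 note: median channel GFP fluorescence of all gated yeast cells per well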
RPL19A-GFP pick2: RPL19A-GFP modulators in TOR pathway yeast, confirmation, cell-based, S. cerevisiae, flow cytometry, second cherry pick. shares compounds with LAP4 TOR yeast. S. cerevisiae RPL19A-GFP strain, 3 h; stronger effect = lower value; 100% means same as DMSO wells. GFP response vs DMSO, % at 10 µM. 590 tested, 3% active;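 active = under 65% GFP response relative to DMSO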;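 note: median GFP channel fluorescence per well over the all cells gate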
CIT2-GFP pick2: modulators of CIT2-GFP expression in yeast, confirmation, flow cytometry, second cherry pick, single plex; shares compounds with LAP4 TOR yeast; S. cerevisiae CIT2-GFP strain, 3 h; DMSO control wells read 100%; GFP response vs DMSO, % at 10 µM; 590 tested, 8% active; AID 2624, 2010;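 active = GFP response vs DMSO above about 150%, limit read from the data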;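 note: median green fluorescence per well over all gated yeast cells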
AGP1-GFP pick2: AGP1-GFP expression modulators, hit retest, confirmation, cell-based, flow cytometry, S. cerevisiae, cherry pick set 2. S. cerevisiae AGP1-GFP strain, 3 h. percent response vs DMSO, % at 10 µM. 590 tested, under 10 active. shares compounds with LAP4 TOR yeast. AID 2643, 2010;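 active = over 150 percent of DMSO response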;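 note: median GFP channel fluorescence over all cells without mother daughter split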
Yeast autofluor: compound autofluorescence in yeast s288c, dose response, artefact control for yeast TOR pathway GFP screen, s288c strain; fluorescence change (kMESF span) at 33 µM; S. cerevisiae s288c, 520 nm autofluorescence, flow cytometry, 3 h; stronger effect = higher value; zero means same as solvent-only cells; shares compounds with LAP4 TOR yeast; 610 tested, under 10 active;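 active = fluorescence span over the dose series, or activity score, above about 33, limit read from the data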
Each line names hits and unclear results; the compound was inactive in the other large screens (follow-up assays come after a bar, where shown).

O=C(NNC(=O)c1sccc1-n1cccc1)c1cccc(Cl)c1	LAP4 TOR yeast 203 | LAP4-GFP pick2 inactive | MEP2-GFP pick2 inactive | RPL19A-GFP pick2 inactive | CIT2-GFP pick2 inactive | AGP1-GFP pick2 inactive
O=C(COc1c(Br)cc(Br)c2cccnc12)N1CCc2ccccc2C1	LAP4 TOR yeast 156.8 | Yeast autofluor inactive
COc1ccccc1-c1nnc(SCCN2CCOCC2)n1-c1ccc(C)cc1	MEP2 TOR yeast 196 | LAP4-GFP pick2 inactive | MEP2-GFP pick2 inactive | RPL19A-GFP pick2 inactive | CIT2-GFP pick2 inactive | AGP1-GFP pick2 inactive
COC(=O)N/N=C/c1ccc(OS(=O)(=O)c2ccc(C)cc2)c(OC)c1	none
Oc1c(Br)cc(Br)cc1/C=N/c1nccs1	LAP4 TOR yeast 194 | LAP4-GFP pick2 inactive | MEP2-GFP pick2 inactive | RPL19A-GFP pick2 inactive | CIT2-GFP pick2 inactive | AGP1-GFP pick2 inactive
Cc1ccc(COC(=O)c2ccc3ccccc3n2)cc1	none
CCOc1ccccc1NC1=C(Cl)C(=O)N(c2ccc(OC)cc2)C1=O	none
N#Cc1ccc(Oc2ncccn2)cc1	none
Oc1c(Br)cc(Br)cc1C=Nc1ccc2[nH]ncc2c1	LAP4 TOR yeast 184 | Yeast autofluor inactive
Cc1c(N2C(=O)/C(=C\c3ccccc3O)SC2=S)c(=O)n(-c2ccccc2)n1C	LAP4 TOR yeast 169.8 | Yeast autofluor inactive
Cc1cc(O)ccc1C1(c2ccc(O)cc2C)OC(=O)c2ccccc21	none
CC1=CC(=O)c2c(O)ccc(O)c2C1=O	LAP4 TOR yeast 195.1 | LAP4-GFP pick2 196.2 | MEP2-GFP pick2 276.2 | RPL19A-GFP pick2 inactive | CIT2-GFP pick2 inactive | AGP1-GFP pick2 inactive
O=[N+]([O-])c1cc([N+](=O)[O-])c2cccnc2c1Oc1ccccc1O	none
CC(=O)Oc1ccccc1/C=C/c1nc2ccccc2c(=O)o1	none
Cc1nc2ccc(CN(C)c3ccc(C(=O)N[C@@H](CCC(=O)O)C(=O)O)s3)cc2c(=O)[nH]1	none
CCCCNc1c2c3c(cccc3n(C)c1=O)C(=O)c1ccccc1-2	LAP4 TOR yeast 171.0 | LAP4-GFP pick2 321.6 | MEP2-GFP pick2 inactive | RPL19A-GFP pick2 inactive | CIT2-GFP pick2 inactive | AGP1-GFP pick2 inactive | Yeast autofluor inactive
CCOc1cc2sc(N3CCC(C(=O)NCCCN4CCCC4=O)CC3)nc2cc1Br	none
O=C(COC(=O)/C=C/c1cccc(F)c1)NC(=O)NC1CCCC1	LAP4 TOR yeast 163.6 | LAP4-GFP pick2 inactive | MEP2-GFP pick2 inactive | RPL19A-GFP pick2 inactive | CIT2-GFP pick2 inactive | AGP1-GFP pick2 inactive
CC(/C=C/C(=O)c1ccc(C)cc1)=C\c1ccccc1	none
O=C(/C=C/c1cccc([N+](=O)[O-])c1)c1ccc([N+](=O)[O-])o1	LAP4 TOR yeast 243 | LAP4-GFP pick2 182 | MEP2-GFP pick2 inactive | RPL19A-GFP pick2 inactive | CIT2-GFP pick2 inactive | AGP1-GFP pick2 inactive | Yeast autofluor inactive
CSc1nc(N)nc2c1ncn2CC(=O)N1CCN(Cc2c(C)cc(C)cc2C)CC1	none
COc1ccc(NC2=C(Cl)C(=O)N(CCc3ccccc3)C2=O)c(OC)c1	none | Yeast autofluor inactive
Cc1cccc(/C=C/C(=O)c2ccc([N+](=O)[O-])o2)c1	LAP4 TOR yeast 176 | LAP4-GFP pick2 247 | MEP2-GFP pick2 150 | RPL19A-GFP pick2 inactive | CIT2-GFP pick2 157 | AGP1-GFP pick2 inactive | Yeast autofluor inactive
O=C1NC(=Nc2ccccc2Cl)S/C1=C\c1cccc([N+](=O)[O-])c1O	none
NS(=O)(=O)c1ccc(CCNC(=O)CNS(=O)(=O)c2cccc(Br)c2)cc1	none
COc1ccc(NC(=O)CCN2C(=O)c3ccccc3C2=O)c(OC)c1	none
NC(=O)CC(NC(=O)c1cccc(Br)c1)c1ccc(N2CCN(c3ccc(F)cc3)CC2)c([N+](=O)[O-])c1 (stereo unspecified)	none
Cc1ccc(C(=O)/C=C\C(=O)c2ccc(C)cc2)cc1	LAP4 TOR yeast 167.5 | LAP4-GFP pick2 inactive | MEP2-GFP pick2 inactive | RPL19A-GFP pick2 inactive | CIT2-GFP pick2 inactive | AGP1-GFP pick2 inactive
COc1ccc(NC(=O)/C(C#N)=C/c2ncc([N+](=O)[O-])n2C)c(OC)c1	LAP4 TOR yeast 182 | Yeast autofluor inactive
COc1ccc(CCNC2=C(Cl)C(=O)N(CCc3ccc(OC)c(OC)c3)C2=O)cc1OC	none | Yeast autofluor inactive
CCN(CC)C(=S)SCC(=O)c1ccccc1	none (no result: CIT2-GFP yeast)
COc1ccc(CCN2C(=O)c3cccnc3C2=O)cc1OC	none
COc1ccc(C2=NN(C(=O)c3ccccc3)C(c3ccc(OC)c(OC)c3)C2)c(OC(C)=O)c1 (stereo unspecified)	MEP2 TOR yeast active | LAP4-GFP pick2 inactive | MEP2-GFP pick2 inactive | RPL19A-GFP pick2 inactive | CIT2-GFP pick2 inactive | AGP1-GFP pick2 inactive
Cc1cc(C)nc(N/N=C/c2sccc2C)n1	none
